# In PubChem BioAssay (NCI):
# This is part of a sample that, as a whole, favours compounds with a hit. Of some 79,000 tested, about 15% had one in any assay. A number with no mark means an inactive call. Activity calls are given as the source filed them. Cut-off read from the data, not from the text of the source: active = growth inhibition above about 70%; inactive = the rest.
# Assays:
# [1] = NCI Yeast Anticancer Drug Screen. Data for the mec2-1 strain (AID 157); settings: S. cerevisiae mec2-1 strain, active compounds read high
# Method in brief: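 Cells of the genetically defined mec2-1 yeast strain are incubated with test compound. Inhibition of growth is calculated against vehicle-treated controls.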
# [2] = NCI Yeast Anticancer Drug Screen. Data for the rad14 strain (AID 159);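 note: 0% = growth of vehicle-treated control cultures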; settings: S. cerevisiae rad14 strain growth inhibition, active compounds read high
# Method in brief: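 Test compounds were applied to a repair-deficient yeast strain. Its growth was then compared with that of cultures given vehicle alone, and inhibition was expressed relative to those controls.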
# [3] = NCI Yeast Anticancer Drug Screen. Data for the sgs1 mgt1 strain (AID 161);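 note: 0% = growth of cultures given vehicle only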; settings: S. cerevisiae sgs1 mgt1 strain, active compounds read high
# Method in brief: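 Read-out: growth inhibition vs vehicle controls. Cells: mutant yeast strain deficient in DNA damage repair.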
# [4] = NCI Yeast Anticancer Drug Screen. Data for the CLN2oe strain (AID 163);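 note: 0% = growth of vehicle-only control cultures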; settings: S. cerevisiae CLN2oe strain, active compounds read high
# Method in brief: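 Strain altered in cell-cycle control, incubated with compound; growth compared to solvent-treated controls.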
# [5] = NCI Yeast Anticancer Drug Screen. Data for the cln2 rad14 strain (AID 165);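 note: 0% = growth equal to vehicle treated cultures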; settings: S. cerevisiae cln2 rad14 strain, active compounds read high
# Method in brief: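 The screen exposed genetically defined yeast (cln2 rad14) to test compounds and scored growth inhibition relative to vehicle-treated controls.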
# [6] = NCI Yeast Anticancer Drug Screen. Data for the bub3 strain (AID 167); settings: S. cerevisiae bub3 mutant strain, active compounds read high
# Method in brief: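 Yeast carrying a defined mutation is treated with each compound, and growth is compared with that of vehicle-exposed cells to give inhibition.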
# [7] = NCI Yeast Anticancer Drug Screen. Data for the wt2 strain (AID 169);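 note: 0% = growth of vehicle-treated yeast cultures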; settings: S. cerevisiae wt2 strain growth inhibition, active compounds read high
# Method in brief: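 Steps: yeast strain treated with compound; growth recorded; inhibition calculated relative to cultures given vehicle alone.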
# [8] = NCI Yeast Anticancer Drug Screen. Data for the mlh1 strain (AID 171);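 note: 0% = growth of vehicle-treated control cultures of the same strain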; settings: S. cerevisiae mlh1 strain growth inhibition, active compounds read high
# Method in brief: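 Yeast screen: mutant strain plus compound, growth scored against vehicle control wells.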
# [9] = NCI Yeast Anticancer Drug Screen. Data for the sgs1 strain (AID 173);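 note: 0% = growth of vehicle-only control cultures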; settings: S. cerevisiae sgs1 mutant, active compounds read high
# Method in brief: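 Inhibition of yeast growth served as the measure. The mutant strain was treated with each compound, and growth was normalised to cultures receiving vehicle alone.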
# [10] = NCI Yeast Anticancer Drug Screen. Data for the mlh1 rad18 strain (AID 175); settings: S. cerevisiae mlh1 rad18 strain growth inhibition, active compounds read high
# Method in brief: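 Compound-treated yeast growth, normalised to vehicle controls. Strain bears defined DNA repair mutations.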
# [11] = NCI Yeast Anticancer Drug Screen. Data for the rad18 strain (AID 177); settings: S. cerevisiae rad18 mutant growth inhibition, active compounds read high
# Method in brief: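 Inhibition values reflect reduced yeast growth compared with vehicle-treated controls, using a strain engineered with a DNA damage repair defect.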
# [12] = NCI Yeast Anticancer Drug Screen. Data for the rad52 strain (AID 147);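 note: 0% = growth of vehicle-treated control cultures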; settings: S. cerevisiae rad52 mutant growth inhibition, active compounds read high
# Method in brief: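 Genetically altered yeast (DNA damage repair defect) treated with compound; inhibition calculated relative to vehicle.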
# [13] = NCI Yeast Anticancer Drug Screen. Data for the wt1 strain (AID 149);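 note: 0% = growth of vehicle-treated wt1 cultures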; settings: S. cerevisiae wt1 strain (SPY 50644) growth inhibition, active compounds read high
# Method in brief: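 wt1 yeast, compound-treated; % growth inhibition vs vehicle control.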
# [14] = NCI Yeast Anticancer Drug Screen. Data for the rad50EPP+ strain (AID 151);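 note: 0% = growth of vehicle-treated control cultures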; settings: S. cerevisiae rad50 mutant strain, active compounds read high
# Method in brief: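 Strain rad50EPP+; compound exposure; % growth inhibition vs vehicle.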
# [15] = NCI Yeast Anticancer Drug Screen. Data for the mgt1 strain (AID 153); settings: S. cerevisiae mgt1 mutant growth inhibition, active compounds read high
# Method in brief: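 Read-out: yeast growth inhibition vs vehicle control. Strain mgt1, drawn from a panel altered in DNA damage repair or cell cycle control.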
# [16] = NCI Yeast Anticancer Drug Screen. Data for the rad50 strain (AID 155);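 note: 0% = growth of vehicle-only cultures of the same strain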; settings: S. cerevisiae rad50 strain growth inhibition, active compounds read high
# Method in brief: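 Genetically altered yeast (DNA repair pathway); compound treatment; growth inhibition vs vehicle ctrl.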
# [17] = at 5.0 µM (retest, dose inferred, filed as 0.5)
# [18] = at 50.0 µM (retest, dose inferred, filed as 5.0)
structure (smiles),measurement,setting,value
CC(=O)/C(=C\c1ccc(Cl)c(Cl)c1)C(=O)C(C)CN(C)C (stereo unspecified),growth inhibition,[1]; [17],9%
same,growth inhibition,[1]; at 11.0 µM,38%
same,growth inhibition,[1]; at 33.0 µM,51%
same,growth inhibition,[1]; [18],76% (active)
same,growth inhibition,[1]; at 50.0 µM,87.5% (active)
same,growth inhibition,[1]; at 100.0 µM,93% (active)
same,growth inhibition,[2]; at 1.2 µM,-3%
same,growth inhibition,[2]; at 3.7 µM,2%
same,growth inhibition,[2]; at 11.0 µM,-8%
same,growth inhibition,[2]; at 33.0 µM,22%
same,growth inhibition,[2]; at 100.0 µM,92% (active)
same,growth inhibition,[3]; [17],-8%
same,growth inhibition,[3]; [18],97% (active)
same,growth inhibition,[3]; at 50.0 µM,85.7% (active)
same,growth inhibition,[4]; at 1.2 µM,8%
same,growth inhibition,[4]; at 3.7 µM,-2%
same,growth inhibition,[4]; at 11.0 µM,17%
same,growth inhibition,[4]; at 33.0 µM,44%
same,growth inhibition,[4]; at 100.0 µM,81% (active)
same,growth inhibition,[5]; [17],-1%
same,growth inhibition,[5]; [18],93% (active)
same,growth inhibition,[5]; at 50.0 µM,81.2% (active)
same,growth inhibition,[6]; at 1.2 µM,7%
same,growth inhibition,[6]; at 3.7 µM,-1%
same,growth inhibition,[6]; [17],12%
same,growth inhibition,[6]; at 11.0 µM,11%
same,growth inhibition,[6]; at 33.0 µM,53%
same,growth inhibition,[6]; [18],96% (active)
same,growth inhibition,[6]; at 50.0 µM,82.8% (active)
same,growth inhibition,[6]; at 100.0 µM,93% (active)
same,growth inhibition,[7]; at 1.2 µM,-12%
same,growth inhibition,[7]; at 3.7 µM,-6%
same,growth inhibition,[7]; at 11.0 µM,-1%
same,growth inhibition,[7]; at 33.0 µM,88% (active)
same,growth inhibition,[7]; at 100.0 µM,98% (active)
same,growth inhibition,[8]; at 1.2 µM,6%
same,growth inhibition,[8]; at 3.7 µM,-2%
same,growth inhibition,[8]; at 11.0 µM,10%
same,growth inhibition,[8]; at 33.0 µM,46%
same,growth inhibition,[8]; at 100.0 µM,93% (active)
same,growth inhibition,[9]; at 1.2 µM,40%
same,growth inhibition,[9]; at 3.7 µM,48%
same,growth inhibition,[9]; at 11.0 µM,64%
same,growth inhibition,[9]; at 33.0 µM,76% (active)
same,growth inhibition,[9]; at 100.0 µM,97% (active)
same,growth inhibition,[10]; [17],16%
same,growth inhibition,[10]; [18],97% (active)
same,growth inhibition,[10]; at 50.0 µM,90.3% (active)
same,growth inhibition,[11]; at 1.2 µM,26%
same,growth inhibition,[11]; at 3.7 µM,30%
same,growth inhibition,[11]; at 11.0 µM,55%
same,growth inhibition,[11]; at 33.0 µM,82% (active)
same,growth inhibition,[11]; at 100.0 µM,93% (active)
CC12CCC(CC(=O)/C1=C(/Br)I)C2(C)C (stereo unspecified),growth inhibition,[12]; at 1.2 µM,2%
same,growth inhibition,[12]; at 3.7 µM,3%
same,growth inhibition,[12]; at 11.0 µM,5%
same,growth inhibition,[12]; at 33.0 µM,13%
same,growth inhibition,[12]; at 100.0 µM,3%
same,growth inhibition,[13]; at 1.2 µM,-3%
same,growth inhibition,[13]; at 3.7 µM,-2%
same,growth inhibition,[13]; at 11.0 µM,-1%
same,growth inhibition,[13]; at 33.0 µM,-6%
same,growth inhibition,[13]; at 100.0 µM,-1%
same,growth inhibition,[14]; at 1.2 µM,1%
same,growth inhibition,[14]; at 3.7 µM,5%
same,growth inhibition,[14]; at 11.0 µM,7%
same,growth inhibition,[14]; at 33.0 µM,12%
same,growth inhibition,[14]; at 100.0 µM,3%
same,growth inhibition,[15]; at 1.2 µM,-1%
same,growth inhibition,[15]; at 3.7 µM,-2%
same,growth inhibition,[15]; at 11.0 µM,6%
same,growth inhibition,[15]; at 33.0 µM,-13%
same,growth inhibition,[15]; at 100.0 µM,0%
same,growth inhibition,[16]; at 1.2 µM,1%
same,growth inhibition,[16]; at 3.7 µM,-3%
same,growth inhibition,[16]; [17],1%
same,growth inhibition,[16]; at 11.0 µM,-18%
same,growth inhibition,[16]; at 33.0 µM,14%
same,growth inhibition,[16]; [18],80% (active)
same,growth inhibition,[16]; at 50.0 µM,81% (active)
same,growth inhibition,[16]; at 100.0 µM,5%
same,growth inhibition,[1]; at 1.2 µM,0%
same,growth inhibition,[1]; at 3.7 µM,-2%
same,growth inhibition,[1]; [17],-19%
same,growth inhibition,[1]; at 11.0 µM,-5%
same,growth inhibition,[1]; at 33.0 µM,5%
same,growth inhibition,[1]; [18],95% (active)
same,growth inhibition,[1]; at 50.0 µM,90.4% (active)
same,growth inhibition,[1]; at 100.0 µM,-3%
same,growth inhibition,[2]; at 1.2 µM,1%
same,growth inhibition,[2]; at 3.7 µM,1%
same,growth inhibition,[2]; at 11.0 µM,2%
same,growth inhibition,[2]; at 33.0 µM,3%
same,growth inhibition,[2]; at 100.0 µM,2%
same,growth inhibition,[3]; [17],-9%
same,growth inhibition,[3]; [18],93% (active)
same,growth inhibition,[3]; at 50.0 µM,84.3% (active)
same,growth inhibition,[4]; at 1.2 µM,-1%
same,growth inhibition,[4]; at 3.7 µM,4%
same,growth inhibition,[4]; at 11.0 µM,2%
same,growth inhibition,[4]; at 33.0 µM,0%
same,growth inhibition,[4]; at 100.0 µM,6%
same,growth inhibition,[5]; [17],40%
same,growth inhibition,[5]; [18],68%
same,growth inhibition,[5]; at 50.0 µM,63%
same,growth inhibition,[6]; at 1.2 µM,5%
same,growth inhibition,[6]; at 3.7 µM,11%
same,growth inhibition,[6]; [17],-11%
same,growth inhibition,[6]; at 11.0 µM,18%
same,growth inhibition,[6]; at 33.0 µM,24%
same,growth inhibition,[6]; [18],94% (active)
same,growth inhibition,[6]; at 50.0 µM,78.3% (active)
same,growth inhibition,[6]; at 100.0 µM,10%
same,growth inhibition,[7]; at 1.2 µM,-2%
same,growth inhibition,[7]; at 3.7 µM,-1%
same,growth inhibition,[7]; at 11.0 µM,1%
same,growth inhibition,[7]; at 33.0 µM,3%
same,growth inhibition,[7]; at 100.0 µM,0%
same,growth inhibition,[8]; at 1.2 µM,2%
same,growth inhibition,[8]; at 3.7 µM,-3%
same,growth inhibition,[8]; at 11.0 µM,3%
same,growth inhibition,[8]; at 33.0 µM,3%
same,growth inhibition,[8]; at 100.0 µM,-1%
same,growth inhibition,[9]; at 1.2 µM,-2%
same,growth inhibition,[9]; at 3.7 µM,-1%
same,growth inhibition,[9]; at 11.0 µM,1%
same,growth inhibition,[9]; at 33.0 µM,21%
same,growth inhibition,[9]; at 100.0 µM,1%
same,growth inhibition,[10]; [17],-18%
same,growth inhibition,[10]; [18],96% (active)
same,growth inhibition,[10]; at 50.0 µM,83.2% (active)
same,growth inhibition,[11]; at 1.2 µM,3%
same,growth inhibition,[11]; at 3.7 µM,10%
same,growth inhibition,[11]; at 11.0 µM,31%
same,growth inhibition,[11]; at 33.0 µM,39%
same,growth inhibition,[11]; at 100.0 µM,-1%
